Source: the supplement of paper PMC6555819

What was measured:
Experiment in all cases: PBM binding z-score (relative to random genomic background probes); higher = stronger binding; sequences stand for … in GC…GCGATTGACAGCGTAGAATGAAGG
[1] = test system: RARb homodimer (NR concentration 270 nM)
Procedure, shortened: (§1)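 Each nuclear receptor dimer, without ligand, was incubated for 1 h on custom Agilent 4×180K protein-binding microarrays. Binding was detected with antibodies against each partner (one per run), and scanned fluorescence was regression-normalized. The binding z-scores are referenced to random human genomic background probes.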

[2] = test system: RARg:RXRa (NR concentration 270 nM, RXRa partner concentration 90 nM)
Procedure, shortened: as §1

[3] = test system: RARg homodimer (NR concentration 270 nM)
Procedure, shortened: as §1

[4] = test system: RXRa DBDmut IVT, anti-RXR (DBD mutation: RXRa K156A/R161A, NR concentration 90 nM)
Procedure, shortened: as §1

[5] = test system: RXRa homodimer (NR concentration 180 nM)
Procedure, shortened: as §1

[6] = test system: THRa:RXRa (NR concentration 90 nM, RXRa partner concentration 90 nM)
Procedure, shortened: as §1

[7] = test system: THRa homodimer (NR concentration 90 nM)
Procedure, shortened: as §1

[8] = test system: VDR homodimer (NR concentration 270 nM)
Procedure, shortened: as §1

Sequence	PBM binding z-score [1]	PBM binding z-score [2]	PBM binding z-score [3]	PBM binding z-score [4]	PBM binding z-score [5]	PBM binding z-score [6]	PBM binding z-score [7]	PBM binding z-score [8]
TCCGCTAGGTCAACGATGGTCAGCTAATCTGCTA	3.45	3.93	4.83	1.1	2.23	3.06	1.03	-0.0724
ATCTCTAGGGAAAGATAGTTCAGTGAATGCAAAT	0.675	0.502	0.656	0.0504	0.0958	0.201	-0.33	0.635
AGTCAAAGTACATCTAGGTAACGTAAGATATGCT	-0.123	0.265	0.944	0.854	0.346	0.814	-0.353	0.155
CAAACTAGGTCACCCGAAGGTCAAAGTCCGCATG	5.43	7.91	6.9	2.35	6.29	4.45	3.04	4.18
TCTTGTAGATCAAGCAGGTTAAGACAGCCTGAGT	0.295	-0.0241	-0.105	0.547	0.368	0.23	-0.66	-0.155
TCTTGTAGATCAACAGGAGGTTAGGAAAGATCGA	0.164	0.361	0.196	0.233	0.348	0.437	-0.828	-0.458
TGTCAAAGTTAAAAGGTAACGTAAGTATCCACAC	0.641	1.31	1.09	-0.392	1.22	1.72	-0.237	-0.239
ACTATTAGTTGAGACGAGGGAAACCGATAGGTTG	-0.559	0.157	0.307	0.505	0.0988	0.35	-0.716	0.415
ATCACTAGGTAAAAGTTCAGTGAATCCCGAGGAT	2.5	2.11	1.85	0.717	1.85	1.32	0.468	1.8
CCTACTGGGCCATCAGGGCATTGATATCAACGTT	0.404	0.0558	0.438	-0.959	-0.308	0.292	-0.276	-0.114
ATCTCTAGGTAAAAGTCCAGTGAATCCCGAGGAT	-0.174	0.275	0.393	-0.403	-0.00664	0.296	0.175	0.187
CCTAGCAGGCCAGGGTCACTCAGGCATTTCGCTT	2.73	2.77	2.03	0.226	3.07	2.58	0.878	1.07
CAGCCTAGGTCAGGGCCTGTATAGGAGGAACGTT	2.38	2.68	3.88	-0.731	1.46	1.88	-0.108	-0.924
TCTGATAGGTCAACGATGGTCAGCTAATCTGCTA	3.94	5.15	5.89	1.21	4.73	3.1	-0.296	-0.032
GGATCGAGGGCAAAGTTGATAGCATCTGTCGACG	1.47	2.12	1.7	2.4	2.08	1.39	-0.165	1.94
TCGATTAGGTTAGTCGGGGCATTCAGCCAACATA	0.609	0.149	0.141	1.32	0.147	1.4	0.446	0.465
ATATGTAGGTTATCGGGTCATTTAGTTTGCGCAT	3.08	3.19	2.33	1.69	3.5	3.3	2.86	2.85
CCGACTGCGGCAGAAAGGTTACCATACCATCCGG	1.92	0.857	0.647	-0.0879	1.57	1.02	0.00107	-0.0446
TTAGCAAGGTGAGCTGAGGTCGTTGATCCAACTC	1.52	1.03	0.726	-0.339	1.13	4.75	1.97	2.37
AGAACGAGGGCACGCTGGGTTGATAGCAGAGTAG	1.28	2.01	2.36	1.87	1.56	2.5	0.224	2.08
ACAAGTTGGTCAGCTGAGGTCACACACAATTCGG	4.58	4.2	3.99	2.18	4.19	5.13	5.16	3.37
TCGAGAAGGTTACCAATGGGGCATTCAGCTTTCT	1.48	3.02	1.19	0.529	1.86	0.779	-0.839	-0.528
TAGCCTAGGTCAGATCGGGCCAATATACGCTATA	2.28	2.9	3.4	-0.355	1.51	4.32	0.165	-0.261
CAGCCTAGGTCAGGGCCATTATAGGAGGAACGTT	2.66	3.08	4.01	0.265	1.84	2.07	0.505	-0.15
ATATGTAGGTTACAGCCGGGTCATTCAGGCTATG	2.93	4.28	2.25	0.721	3.34	3.57	1.89	2.96
CCTTACGGTTCACGAGGTTATAGCACGACGAGCG	2	2.73	1.5	3.15	4.01	2.8	1.26	3.82
GCTAGCAGGCCATTTCGGTCACTCAATGACGGGC	1.03	0.276	0.793	0.0509	-0.116	0.245	-0.53	-0.487
TAGCCTAGGTCAGATCGGGCCAGTACACGCTATA	2.33	2.85	3.65	-0.269	1.55	4.29	0.126	0.0191
